Source: PubChem BioAssay
A selection: hits, their analogues and other compounds. The true share with any hit is near 3.5%.
TEAD-YAP block: TEAD-YAP interaction inhibition, primary screen, TEAD-YAP interaction inhibitor project, luminescence, HEK-TIYL cells; TEAD-Gal4/YAP UAS-luciferase luminescence; inhibition, % at 9.12 µM; 1.4% of 640,000 active; AID 1259422, 2018; in the data active = inhibition above about 32%;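 note: 0% = median of test compound wells and 100% = reference inhibitor wells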
FBW7 activator: FBW7 E3 ligase activators, primary screen, biochemical, AlphaScreen, human; AlphaScreen FBW7–phospho-cyclin E peptide binding, activator screen; normalized activity (activation), % at 26.1 µM; 0.13% of 650,000 active; AID 1259310, 2017; in the data active = normalized activity above about 1.9%;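 note: purified mutant Fbw7 with reduced substrate affinity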
MITF primary: MITF inhibitors, primary screen, biochemical, AlphaScreen, human; AlphaScreen MITF homodimerization, bead proximity signal; 0.91% of 650,000 active; inhibition, % at 2.6 µM; AID 1259374, 2018; Microphthalmia-associated transcription factor (Homo sapiens), O75030; in the data active = inhibition above about 50%;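 note: 0% = vehicle wells with protein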
GPR151 activ: activators of human GPR151, primary screen, cell-based, PathHunter beta-arrestin, luminescence | PathHunter beta-arrestin GPR151 cells | activation, % at 11.2 µM | 1% of 650,000 active; in the data active = activation above about 4.9%;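 note: 0% = median of compound wells and 100% = cells with positive control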
Target sequence (Q8TDV0 whole entry, looked up): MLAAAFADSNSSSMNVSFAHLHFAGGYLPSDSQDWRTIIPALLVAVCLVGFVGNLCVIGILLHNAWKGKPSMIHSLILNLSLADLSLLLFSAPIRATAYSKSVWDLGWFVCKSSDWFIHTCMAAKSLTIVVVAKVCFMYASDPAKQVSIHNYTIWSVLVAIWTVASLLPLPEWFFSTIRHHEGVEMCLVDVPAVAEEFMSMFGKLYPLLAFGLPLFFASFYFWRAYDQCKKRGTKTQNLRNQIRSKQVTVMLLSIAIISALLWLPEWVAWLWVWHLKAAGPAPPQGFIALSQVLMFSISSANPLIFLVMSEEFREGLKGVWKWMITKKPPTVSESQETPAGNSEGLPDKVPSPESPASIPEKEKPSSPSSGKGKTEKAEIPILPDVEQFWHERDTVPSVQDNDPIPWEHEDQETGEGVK
Numbers without * were called inactive; ! = not confirmed by another sample.

SMILES | TEAD-YAP block | FBW7 activator | MITF primary | GPR151 activ
CCCCNc1ncnc2scc(-c3ccccc3)c12 | 56* | 1 | 19 | 3
Cc1nc(N2CCOCC2)c2c(C)c(C(=O)NCc3ccccc3Cl)sc2n1 | -15 | 0 | -4 | -1
COc1ccccc1NC1=C/C(=N/S(=O)(=O)c2cccs2)c2ccccc2C1=O | -12 | -1 | 54* | 0
NC(=O)c1cccc2c1NC(C(=O)O)C1CC=CC21 (stereo unspecified) | 0 | -2 | 57* | 0
Nc1ccc(OCC(=O)O)cc1 | 4 | 0 | 14 | 2
O=C(CN1CC(=O)N2CCCC2C1=O)NCc1ccccc1 (stereo unspecified) | 5 | 0 | 12 | -2
O=C(O)CCC(=O)Nc1ccc(-c2nc3cc4ccccc4cc3[nH]2)cc1 | -33 | 0 | -2 | 0
COc1ccccc1-c1ccc(/C=C/C(=O)c2ccccc2)o1 | -44 | 0 | 9 | 0
CCOC(=O)C1CCCCN1S(=O)(=O)c1ccc2c(c1)CC(C)N2C(=O)C1CC1 (stereo unspecified) | -6 | 0 | -5 | -1
CC(=O)c1ccc2c(c1)C1C=CCC1C(c1ccccc1F)N2 (stereo unspecified) | -5 | 0 | 11 | 2
O=C(CSc1cn(Cc2ccc(F)cc2)c2ccccc12)N1CCCCCC1 | -13 | 0 | 7 | 0
COc1ccc(-c2cnc3ccc(NCC4CC4)nn23)c(OC)c1 | -4 | 0 | -17 | 0
c1ccc(-c2csc3ncnc(NCc4ccco4)c23)cc1 | 34* | 0 | 16 | 2
COc1ccccc1/C=N/N=C1/NC(=O)C(CC(=O)Nc2ccc(Cl)cc2)S1 (stereo unspecified) | 3 | 0 | -2 | 1
Cc1cccc(OCC(=O)Nc2nccs2)c1C | 32* | 0 | 7 | -5
COc1ccc(NC2=CC(=O)CCC2)cc1 | 8 | 0 | 4 | -1
C=CCc1cc(C)ccc1OCC(O)Cn1c(C)nc2ccccc21 (stereo unspecified) | 47* | 0 | 10 | 0
COc1ccc2cc(-c3nc4ccccc4[nH]3)c(=Nc3ccc(F)cc3)oc2c1 | 76* | 1 | -5 | -7
COc1ccc(OC)c(/C=N/NC(=O)c2[nH]ncc2Br)c1 | -33 | 0 | 12 | -2
COc1ccc(NC(=O)c2cc(C(C)C)n(-c3nc4ccccc4s3)n2)c(OC)c1 | 64* | 0 | -5 | -2
Cc1ccc(-c2nc3cc(Cl)ccc3c(=O)o2)cc1C | -47 | 0 | -8 | -2
O=c1cc(-c2ccccc2O)oc2cc(O)ccc12 | 23 | 0 | -2 | -2
O=C(Nc1cnn(-c2ccc(C(=O)NC3CCc4ccccc43)cc2)c1)c1ccoc1 (stereo unspecified) | 56* | 1 | 13 | -1
CCOc1cc(/C=N/N=C2\NC(=O)C(CC(=O)O)S2)ccc1OCc1ccc(F)cc1 (stereo unspecified) | 8 | 0 | 13 | -1
COc1cc([N+](=O)[O-])ccc1N/C(N)=N/c1nc(C)cc(C)n1 | 57*! | 0 | -20 | 0
SMILES | TEAD-YAP block | FBW7 activator | MITF primary | GPR151 activ
CCCCC(=O)Nc1ccccc1-c1nnn(CC(=O)Nc2ccc3c(c2)OCCO3)n1 | 12 | 2.3* | 13 | -1
CCCc1ccc(-c2ccc(OC(=O)C3CCCCC3)cc2)nc1 | 73* | 0 | 0 | -2
Cc1cc(C2=NNC(=Nc3ccccc3)SC2)c(C)n1CC1CCCO1 (stereo unspecified) | 54* | 0 | 7 | 0
COc1ccc(N/N=C(\Cl)C(C)=O)cc1 | 4 | 1.9* | 20 | 1
CCC(C)c1ccc(NC(=O)C2CCN(c3nc(C)cc(C)n3)CC2)cc1 (stereo unspecified) | -5 | 0 | 6 | 1
CS(=O)(=O)Nc1ccc(-c2nnc(SCC(=O)Nc3ccccc3F)o2)cc1 | 37* | 0 | 6 | 0
Fc1ccc(CN2CCC(N3CCCCC3)CC2)cc1 | 10 | 0 | 45 | 0
O=S(=O)(c1ccc2c(c1)N=Cc1c(F)cccc1O2)N1CCOCC1 | 45* | 0 | -11 | 0
Oc1ccc(Nc2nc(-c3ccc(O)c(O)c3)cs2)cc1 | -78 | 0 | 54* | 0
CCOc1ccccc1C(=O)Oc1coc(CSc2nc(C)cs2)cc1=O | 2 | 0 | -15 | 1
CNC[C@H](O)c1ccc(O)c(O)c1 | -11 | 0 | 56*! | 0
Cc1ccc2nc(-c3sc4nc(C)ccc4c3N)[nH]c2c1 | 72* | 0 | -3 | 0
